Results: PubChem BioAssay (NCI)
About 79,000 compounds went through this panel and 15% of them were active in at least one assay; those are over-represented in the sample as a whole. Unmarked numbers belong to inactive results. Active and inactive are the calls of the source. Rule as the data show it: active = growth inhibition above about 70%; inactive = the rest.

Legend:
[1] = NCI Yeast Anticancer Drug Screen. Data for the rad50 strain (AID 155);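 also: 0% = growth of vehicle-only cultures of the same strain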; conditions: S. cerevisiae rad50 strain growth inhibition, active compounds read high
How it was run: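 Inhibition values express reduced yeast growth in compound-treated cultures relative to vehicle-treated controls.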

[2] = NCI Yeast Anticancer Drug Screen. Data for the mec2-1 strain (AID 157); conditions: S. cerevisiae mec2-1 strain, active compounds read high
How it was run: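 Using mec2-1 yeast: add compound, measure growth, express inhibition versus vehicle-treated cultures.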

[3] = NCI Yeast Anticancer Drug Screen. Data for the sgs1 mgt1 strain (AID 161);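 also: 0% = growth of cultures given vehicle only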; conditions: S. cerevisiae sgs1 mgt1 strain, active compounds read high
How it was run: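 This yeast growth screen uses a strain with defined DNA-repair lesions; compound-treated growth is compared with vehicle-treated growth.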

[4] = NCI Yeast Anticancer Drug Screen. Data for the cln2 rad14 strain (AID 165);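 also: 0% = growth equal to vehicle treated cultures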; conditions: S. cerevisiae cln2 rad14 strain, active compounds read high
How it was run: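 Yeast strain cln2 rad14, bearing defects in cell cycle control and DNA repair, serves as the test system; values reflect growth inhibition compared with vehicle.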

[5] = NCI Yeast Anticancer Drug Screen. Data for the bub3 strain (AID 167); conditions: S. cerevisiae bub3 mutant strain, active compounds read high
How it was run: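 Steps: expose the mutant yeast strain to compound; grow alongside vehicle-treated cultures; measure growth; express inhibition against the vehicle cultures.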

[6] = NCI Yeast Anticancer Drug Screen. Data for the mlh1 rad18 strain (AID 175); conditions: S. cerevisiae mlh1 rad18 strain growth inhibition, active compounds read high
How it was run: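 Steps: expose repair-defective yeast to compound; measure growth; express inhibition against vehicle-treated controls.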

[7] = at 5.0 µM (retest, dose inferred, filed as 0.5)
[8] = at 50.0 µM (retest, dose inferred, filed as 5.0)

SMILES	growth inhibition [1, 7]	growth inhibition [1, 8]	growth inhibition ([1]; at 50.0 µM)	growth inhibition [2, 7]	growth inhibition [2, 8]	growth inhibition ([2]; at 50.0 µM)	growth inhibition [3, 7]	growth inhibition [3, 8]	growth inhibition ([3]; at 50.0 µM)	growth inhibition [4, 7]	growth inhibition [4, 8]	growth inhibition ([4]; at 50.0 µM)	growth inhibition [5, 7]	growth inhibition [5, 8]	growth inhibition ([5]; at 50.0 µM)	growth inhibition [6, 7]	growth inhibition [6, 8]	growth inhibition ([6]; at 50.0 µM)
CNC(Cc1ccccc1)c1ccc(OC)c2ccccc12 (configuration not stated)	3%	9%	18.2%	6%	-16%	10.2%	-3%	-10%	14.8%	-1%	11%	7.7%	27%	25%	51.7%	-2%	40%	21.6%
Brc1cc2ccccc2c2ccccc12	11%	91% (active)	75.1% (active)	-7%	54%	65.2%	7%	89% (active)	59.8%	11%	28%	-16.1%	23%	81% (active)	55.3%	41%	91% (active)	40.8%
CCOC(=O)NC(NC(=O)OCC)C(=O)Nc1cccc2c(OC(=O)C(NC(=O)OCC)NC(=O)OCC)c(N=Nc3ccc(S(=O)(=O)Nc4nccs4)cc3)cc(N=Nc3ccc(S(=O)(=O)Nc4nccs4)cc3)c12 (tested in a mixture with another compound)	94% (active)	43%	78.7% (active)	97% (active)	59%	74.9% (active)	96% (active)	58%	65.8%	95% (active)	70% (active)	70.3% (active)	95% (active)	59%	61.8%	88% (active)	29%	83.1% (active)
CCCCCCCCCCCCCC(=O)OCC[N+](C)(C)C	26%	98% (active)	90.2% (active)	27%	99% (active)	92.5% (active)	41%	99% (active)	92.9% (active)	32%	98% (active)	88.8% (active)	40%	99% (active)	91.5% (active)	34%	98% (active)	90.5% (active)
CC1=NC(C)=C(/C(C)=N/NC(=O)c2ccccc2O)C(C)/C1=C(/C)NNC(=O)c1ccccc1O (configuration not stated)	16%	16%	74.7% (active)	12%	12%	75% (active)	-1%	-1%	81.1% (active)	-2%	-2%	62%	-3%	-3%	82.8% (active)	2%	2%	80% (active)
CC1CC(C)C(C)C(CO)C1 (configuration not stated)	8%	-3%	-22.4%	4%	-3%	-3.2%	-8%	-1%	-22.6%	-1%	-3%	40%	0%	4%	-0.05%	6%	-5%	-12.2%
O=S(=O)(Nc1ccc2ccccc2c1)c1ccccc1	-10%	98% (active)	97.7% (active)	-21%	99% (active)	98% (active)	2%	99% (active)	97.8% (active)	7%	93% (active)	92.2% (active)	-9%	99% (active)	97.2% (active)	-18%	98% (active)	98% (active)
Cc1ccc(/C=C2\CN(C)CC3=C2NC(=S)NC3c2ccc(C)cc2)cc1 (configuration not stated)	31%	40%	30.2%	18%	54%	4.2%	-31%	21%	30.6%	18%	33%	16.7%	-10%	44%	20.1%	26%	48%	58.3%
Cc1c(Cl)nc(-c2ccccc2)nc1C(=O)CCl	43%	78% (active)	22.1%	67%	91% (active)	-0.1%	90% (active)	93% (active)	70.5% (active)	22%	66%	9.45%	38%	86% (active)	-34.3%	65%	89% (active)	4.5%
Clc1ccc2nc3c(c(N4CCOCC4)c2c1)CCCC3	94% (active)	97% (active)	99% (active)	92% (active)	99% (active)	99.3% (active)	94% (active)	98% (active)	99.2% (active)	80% (active)	99% (active)	98.9% (active)	53%	98% (active)	99.5% (active)	96% (active)	98% (active)	99.2% (active)
COC(=O)c1[nH]cnc1/N=N/N(C)C	98% (active)	98% (active)	98.8% (active)	99% (active)	99% (active)	98.9% (active)	99% (active)	99% (active)	99.5% (active)	99% (active)	98% (active)	99% (active)	49%	49%	98.8% (active)	98% (active)	99% (active)	99.3% (active)
CC1=CC2C(O)(CC(CO)=CC3C4C(C)(C)C4(OC(=O)c4ccccc4)C(OC(=O)c4ccccc4)C(C)C32O)C1=O (configuration not stated)	95% (active)	96% (active)	90.3% (active)	96% (active)	98% (active)	91.7% (active)	96% (active)	97% (active)	92% (active)	73% (active)	97% (active)	88.3% (active)	95% (active)	96% (active)	89.2% (active)	97% (active)	97% (active)	88.6% (active)
CC(C)(C)C(=O)CC(=O)C(F)(F)C(F)(F)C(F)(F)F.CC(C)(C)C(=O)CC(=O)C(F)(F)C(F)(F)C(F)(F)F.CC(C)(C)C(=O)CC(=O)C(F)(F)C(F)(F)C(F)(F)F.[Fe]	21%	85% (active)	38.5%	5%	88% (active)	9.3%	43%	88% (active)	74.9% (active)	13%	91% (active)	19.8%	-1%	37%	-1.15%	32%	93% (active)	84.5% (active)
CN(CC(=O)O)c1ncc2c(n1)-c1ccccc1OC2	17%	13%	48.6%	8%	12%	57.1%	6%	17%	-21%	14%	18%	-23.5%	12%	15%	-28.1%	14%	10%	-55.2%
CC(=O)O[C@H]1CC[C@H]2[C@@H]3CCc4cc(O)c(I)cc4[C@H]3CC[C@]12C	12%	84% (active)	51.3%	0%	58%	43.8%	23%	93% (active)	72.4% (active)	21%	75% (active)	45%	20%	82% (active)	47.5%	6%	80% (active)	63.4%
O=C1c2cccnc2-c2nccc3c2c1nc1cc(Br)ccc13	61%	98% (active)	88.7% (active)	44%	99% (active)	92.2% (active)	94% (active)	98% (active)	89.9% (active)	28%	97% (active)	88.2% (active)	88% (active)	98% (active)	89.2% (active)	58%	98% (active)	77.2% (active)
COC(=O)CCC(NC(=S)N/N=C/c1ccccn1)C(=O)OC (configuration not stated)	-2%	29%	72.1% (active)	-54%	47%	49.1%	-25%	41%	57.4%	-11%	33%	60.8%	-6%	59%	71.8% (active)	-30%	48%	61.8%
O=C(NCCN1CCN2Cc3[nH]c4ccccc4c3CC2C1)c1ccc(Cl)cc1 (configuration not stated)	9%	50%	51.6%	10%	40%	46.8%	1%	50%	61%	27%	72% (active)	55.6%	26%	53%	50.5%	8%	60%	53.5%
O=C(O)c1ccccc1Cc1ccc2c(c1)Cc1ccccc1-2	2%	76% (active)	62.5%	-5%	67%	66.3%	6%	89% (active)	63.5%	-19%	88% (active)	71.2% (active)	-6%	68%	50.4%	14%	80% (active)	79.2% (active)
